Assay results from PubChem BioAssay AID588689 (Southern Research Specialized Biocontainment Screening …, 2011).
Screen size: about 340,000 compounds; about 1,000 (0.29%) were called active. Rule as the data show it: inconclusive = inhibition above about 29% without an active follow-up result; inactive = below that. These entries were drawn from the full list. Entries with a potency or affinity are not part of this list.

Target: Genome polyprotein (Dengue virus type 2 (strain 16681-PDK53)) (UniProt P29991)
Assay: flavivirus cap methylation enzyme inhibition – biochemical, confirmation dose response, primary screen (AID 588689)
Conditions: Dengue-2 NS5 methyltransferase capping enzyme assay, at 25 µM, stronger effect = higher value
[1] = measured here: pilot screen replicate inhibition

SMILES | inhibition | inhibition [1]
Cc1ccc(C2NC(=S)N3C(c4ccc(C)cc4)NC(=S)N23)cc1 (configuration not stated) | -0.57% (inactive) | –
Cc1ccc(NC(=O)c2ccccc2-c2ccccc2C(=O)O)cc1C | -2.19% (inactive) | –
COc1cccc(NC(=O)c2ccccc2-c2ccccc2C(=O)O)c1 | -10.1% (inactive) | –
O=C(Nc1ccc2c(c1)C(=O)c1ccccc1-2)c1ccccc1 | -0.39% (inactive) | –
COc1ccc(NC(=O)c2ccccc2-c2ccccc2C(=O)O)cc1 | -8.51% (inactive) | –
CC(=O)Nc1ccc(-c2nc3cc(Cl)ccc3o2)cc1 | 0% (inactive) | –
CCn1c2ccccc2c2cc(NC(C)=O)ccc21 | 4.77% (inactive) | –
O=C(O)c1ccccc1-c1ccccc1C(=O)Nc1cccc(-c2nc3ccccc3o2)c1 | 8.19% (inactive) | –
CCn1c2ccccc2c2cc(NC(=O)c3ccccc3[N+](=O)[O-])ccc21 | 1.28% (inactive) | –
CCN(CC)S(=O)(=O)c1cccc(NC(=O)COC(=O)/C=C/c2cccs2)c1 | -2.65% (inactive) | –
O=C(O)C1CCN(C(=O)Cc2ccccc2)CC1 | 2.22% (inactive) | –
c1ccc(C2CC(c3ccccc3)C(c3ccccc3)N2)cc1 (configuration not stated) | -3.92% (inactive) | -2.44%
CCCOc1ccccc1N/C(=N/c1nc(C)cc(C)n1)NC(=O)Nc1ccc(Cl)cc1 | -4.07% (inactive) | –
Oc1ccc(C[C@H]2CNCCN2CCc2cccc3ccccc23)cc1 | 6.4% (inactive) | –
O=C(NCCCO)c1cc2ccccc2[nH]1 | -9.54% (inactive) | –
O=C1Nc2ccccc2C12NCCc1c2[nH]c2ccccc12 (configuration not stated) | 6.48% (inactive) | –
O=C(O)c1ccccc1-c1ccccc1C(=O)Nc1ccc2oc(=O)c3ccccc3c2c1 | 11.5% (inactive) | –
O=C(O)c1ccccc1-c1ccccc1C(=O)Nc1ccc2c(c1)[nH]c(=O)c1ccccc12 | 9.14% (inactive) | –
CCC(NS(=O)(=O)c1ccc(OC)cc1)C(=O)NCCc1ccccc1 (configuration not stated) | -3.31% (inactive) | –
Cc1ccc(OCC(=O)Sc2ccc(C)cc2)cc1 | -33.2% (inactive) | –
CC1(C)[C@@H](O)CC[C@]2(C)[C@H]3C(=O)C=C4[C@@H]5C[C@@](C)(C(=O)O)CC[C@]5(C)CC[C@@]4(C)[C@]3(C)CC[C@@H]12 | -0.73% (inactive) | –
Cc1sc2ncnc(N3CCC(C(=O)Nc4sc5c(c4C(N)=O)CCC(C)C5)CC3)c2c1C (configuration not stated) | 0% (inactive) | –
Cc1cccc(CCNC(=O)CCc2nnc(CCc3ccccc3)o2)n1 | -0.91% (inactive) | –
CC(NC(=O)c1ccco1)C(=O)NC(C)c1cc(F)c(Cl)cc1Cl (configuration not stated) | -1.62% (inactive) | –

SMILES | inhibition | inhibition [1]
COc1ccc(CC(=O)Nc2ccc(S(=O)(=O)N3CCOCC3)cc2)cc1 | 0% (inactive) | –
O=C(COC(=O)c1ccc([N+](=O)[O-])o1)NCc1ccc2c(c1)OCO2 | 0% (inactive) | –
O=C(O)c1cccc(-n2cccc2/C=C\[N+](=O)[O-])c1 | 0.75% (inactive) | –
O=C(O)c1cccc(-n2cccc2/C=N/O)c1 | 0% (inactive) | –
O=C(N/C(=C\c1cccnc1)C(=O)N1CCC(O)CC1)c1ccccc1 | -1.67% (inactive) | –
CC(=O)Nc1ccc(S(=O)(=O)NCCC(=O)OCC(=O)c2ccc(Br)cc2)cc1 | -10.1% (inactive) | –
Cc1ccc(C)n1N1C(=O)/C(=C\c2ccc(Cl)cc2)SC1=S | 6.92% (inactive) | –
CC(=O)NN1C(=O)/C(=C\c2ccc(Cl)cc2)SC1=S | 1.78% (inactive) | –
COc1ccc(-c2nc(CS(=O)CC(=O)NCc3ccc(F)cc3)c(C)o2)cc1 (configuration not stated) | -10.5% (inactive) | –
COc1cc(C(=O)NCCC(c2ccccc2)c2ccccc2)cc(OC)c1OC | -9.51% (inactive) | –
CC1=NN(c2ccccc2)C(=O)/C1=C\c1cc(C)n(-c2ccccc2)c1C | -4.02% (inactive) | –
CC1=NN(c2ccccc2)C(=O)/C1=C/c1ccc[nH]1 | -6.55% (inactive) | –
CC1=NN(c2ccccc2)C(=O)/C1=C/C=C/c1ccccc1 | 0.72% (inactive) | –
CC(=O)c1ccc(OC(=O)c2cccs2)cc1 | -2.4% (inactive) | –
CCOc1cc(/C=C2/C(=O)N(c3ccccc3)N=C2C)ccc1OC(=O)c1cccs1 | 8.81% (inactive) | –
CC1=NN(c2ccccc2)C(=O)/C1=C\c1sccc1C | 3.11% (inactive) | –
CC1=NN(c2ccc(Br)cc2)C(=O)/C1=C/c1cccs1 | 22% (inactive) | –
CC1=NN(c2ccccc2)C(=O)/C1=C/N(C)C | 2.35% (inactive) | –
COCCN(C(=O)COC(=O)C(c1ccccc1)c1ccccc1)c1c(N)n(Cc2ccccc2)c(=O)[nH]c1=O | 0% (inactive) | –
CCC(C(=O)OCC(=O)N(C)c1c(N)n(Cc2ccccc2)c(=O)[nH]c1=O)c1ccccc1 (configuration not stated) | -2.91% (inactive) | –
COc1cccc(N2C(=O)Nc3ccc(Br)cc3C2(O)C(=O)NCCCOC(C)C)c1 (configuration not stated) | -4.76% (inactive) | –
Cc1cc(C)c(C)c(S(=O)(=O)NCCN2CCOCC2)c1C | 6.21% (inactive) | –
COC(=O)c1ccc(CSC2=NC[C@@H]3[C@@H]4C(=O)N(C)C(=O)[C@@H]4[C@](C)(C(=O)OC)N23)cc1 | -0.66% (inactive) | 1.52%
CCOc1ccc(C(=O)NCC(=O)NCCCSc2ccccc2)cc1OCC | -5.91% (inactive) | –

SMILES | inhibition | inhibition [1]
CCOC(=O)N1CCN(CC(=O)c2ccc(O)c(C)c2O)CC1 | 0.45% (inactive) | –
CC1=NN(c2ccccc2)C(=O)/C1=C\c1cn(-c2ccccc2)nc1C | 3.59% (inactive) | –
CC1=NN(c2ccccc2)C(=O)/C1=C\c1cc(C)n(C)c1C | 0% (inactive) | –
COc1ccc(/C=C2/C(=O)N(c3ccccc3)N=C2C)cc1Br | 18.3% (inactive) | –
CC1=NN(c2ccccc2)C(=O)/C1=C\N(O)c1ccccc1 | 1.98% (inactive) | -1.18%
COc1ccccc1/C=C1/C(=O)N(c2ccc([N+](=O)[O-])cc2)N=C1C | 3.11% (inactive) | –
CC1=NN(c2ccccc2)C(=O)/C1=C\c1ccc(Br)s1 | -0.88% (inactive) | –
OCCC1CN(Cc2cc3c(cc2Cl)OCO3)CCN1Cc1ccccc1 (configuration not stated) | 1.46% (inactive) | –
CCN(CC)S(=O)(=O)c1cc(NC(=O)CSc2nnc(N)s2)ccc1C | 0.37% (inactive) | –
COc1ccc(C(=O)NC(=S)Nc2cccnc2)cc1[N+](=O)[O-] | 6.37% (inactive) | –
CC(C)C(=O)NNS(=O)(=O)c1ccccc1[N+](=O)[O-] | -1.48% (inactive) | –
Cc1nn(-c2ccc(F)cc2)c(Cl)c1C(=O)N(C)CC(=O)Nc1cccc(F)c1 | -5.05% (inactive) | –
CCCC(=O)N(c1ccc(C(=O)O)cc1)c1nc(-c2ccccc2)c(C)s1 | -13.9% (inactive) | –
Cc1c(Br)c(=O)oc2c(Br)c(O)c(O)cc12 | 6.73% (inactive) | –
Cc1c(Br)c(=O)oc2c(Br)c(O)ccc12 | -1.45% (inactive) | –
CCOC(=O)C(=O)NNc1ccccc1OC | -3.11% (inactive) | –
Cc1ccc(Cc2c(-c3ccc(Cl)cc3)nc3ccc(Cl)cn23)cc1 | 7.95% (inactive) | –
COc1ccc(/C=C2/C(=O)ON=C2C)cc1Cl | 5.23% (inactive) | –
C#CCOc1ccc(Cl)cc1/C=C1/C(=O)ON=C1C | 10.6% (inactive) | –
C#CCOc1c(Cl)cc(/C=C2/C(=O)ON=C2C)cc1OC | 19.6% (inactive) | –
CCOc1cc(/C=C2/C(=O)ON=C2C)cc(Br)c1O | -74.3% (inactive) | –
COc1ccc(/C=C2/C(=O)ON=C2C)cc1Br | 17.8% (inactive) | –
S=C(NCCc1c[nH]c2ccccc12)NC1CC1 | 2.32% (inactive) | –
N#C/C(=C\c1ccc([N+](=O)[O-])cc1)C(=O)Nc1ccccc1O | 8.94% (inactive) | –

SMILES | inhibition | inhibition [1]
Brc1ccc(-c2nnc3n2CCCCC3)cc1 | -4.77% (inactive) | –
Cc1ccccc1CSCCNC(=O)COc1ccc(Cl)cc1 | -3.24% (inactive) | –
Cc1occc1C(=O)NNC(=O)c1ccccc1[N+](=O)[O-] | 1.62% (inactive) | –
CCC(=O)N1CCc2cc(Br)cc(S(=O)(=O)NCc3ccco3)c21 | 0% (inactive) | –
CC(=O)C1=C(O)C(=O)OC1c1ccc(C)cc1 (configuration not stated) | -9.38% (inactive) | –
O=C(O)c1ccccc1C(=O)c1ccc(Cl)cc1 | 1.15% (inactive) | –
O=C1OC(c2ccc(Cl)cc2)/C(=C(/O)c2ccccc2)C1=O (configuration not stated) | 28.1% (inactive) | –
CC(=O)C1=C(O)C(=O)OC1c1ccc(Cl)cc1 (configuration not stated) | -3.11% (inactive) | –
CC(=O)Nc1ccc(S(=O)(=O)N2CCC(N3CCCCCC3)CC2)cc1 | -3.4% (inactive) | –
CCOc1ccc(NC(=O)C2=NN(c3ccccc3)C(=O)CC2)cc1S(=O)(=O)N1CCCCC1 | -4.38% (inactive) | –
COc1cccc(N2CC(O)Cn3c2nc2c3c(=O)[nH]c(=O)n2C)c1 (configuration not stated) | -3.08% (inactive) | –
COc1ccc(NC(=O)c2ccc(S(=O)(=O)N3CC(C)OC(C)C3)cc2)cc1 (configuration not stated) | 3.36% (inactive) | –
CN(CC(=O)Nc1ccc(S(=O)(=O)N(C)C)cc1)Cc1ccc(C(F)(F)F)cc1 | 2.22% (inactive) | –
O=[N+]([O-])c1cccc(C=Nc2cccc3ccccc23)c1O | 14.3% (inactive) | –
Nc1ccc(-c2ccc(N)c([N+](=O)[O-])c2)cc1[N+](=O)[O-] | -9.54% (inactive) | –
O=[N+]([O-])c1ccccc1N=Nc1ccc(O)cc1 | 0% (inactive) | –
Nc1ccc(N=Nc2ccccc2)cc1[N+](=O)[O-] | -3.11% (inactive) | –
O=C(c1cc(O)c(O)c([N+](=O)[O-])c1)c1ccccc1F | -7.33% (inactive) | –
COc1cc(CN(C)Cc2cccc3ccccc23)cc([N+](=O)[O-])c1O | 11.1% (inactive) | 0.595%
Cc1cc(Nc2ccccc2C(=O)O)n2ncnc2n1 | 6.29% (inactive) | –
Cn1c(N)c(S(=O)(=O)N2CCN(c3ccccc3F)CC2)c(=O)n(C)c1=O | -7.15% (inactive) | –
